In PubChem BioAssay (Tox21):
“And” between values parts separate entries of the source, which are not always exact repeats. Equal entries are not always repeated. The source holds several records for some structures; these can differ, active in one and inactive in another. The source made the active and inactive calls. Unless noted, calls follow the shape of the dose curve; as a rule, active = well fitted curve in the direction sought with a large enough effect in the repeat runs; inconclusive = weak or mixed curves; inactive = no such curve, though single readings can be large; an effect the other way counts as inactive or inconclusive.

Tests used:
[1] = qHTS assay to identify small molecule antagonists of the thyroid receptor (TR) signaling pathway - cell viability counter screen (AID 743064); also: nearly all actives have a fitted effect of over 50% in size; also: potency is read from the fitted curve at half-maximal effect
Procedure, shortened: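 CellTiter-Fluor readout, 30 min at 37 °C/5% CO2, following 23.5 h incubation of GH3.TRE-Luc cells with test compound and 1 nM T3 (final).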

[2] = qHTS assay to identify small molecule antagonists of the thyroid receptor (TR) signaling pathway (AID 743065); also: nearly all actives have a fitted effect of over 55% in size; also: potency is read from the fitted curve at half-maximal effect
Procedure, shortened: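 GH3.TRE-Luc rat pituitary cells (two TREs driving luciferase) were dosed with compound, then stimulated with 1 nM T3 (final) for 23.5 h at 37 C. ONE-Glo luminescence was the read-out, with CellTiter-Fluor fluorescence as the cytotoxicity counter-screen.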

[3] = system: thyroid hormone receptor (rat, GH3 cells); assay: qHTS assay to identify small molecule agonists of the thyroid receptor (TR) signaling pathway (AID 743066; calls by dose curve; also: % is scaled to controls: 0 for no effect and ±100 for the full control effect)
[4] = qHTS assay to identify small molecule antagonists of the estrogen receptor alpha (ER-alpha) signaling pathway using the BG1 cell line - cell viability counter screen (AID 743081);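 also: compound given together with 17beta-estradiol as the ER stimulus; series mostly up to about 70 µM; % is scaled to controls: 0 for no effect and ±100 for the full control effect; nearly all actives have a fitted effect of over 45% in size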
Aromatase (Homo sapiens) = Aromatase (Homo sapiens) (UniProt P11511); assay: qHTS assay to identify aromatase inhibitors (AID 743083); also: nearly all actives have a fitted effect of over 55% in size; also: potency is read from the fitted curve at half-maximal effect
Chain of Aromatase (Homo sapiens) (P11511 whole entry, looked up): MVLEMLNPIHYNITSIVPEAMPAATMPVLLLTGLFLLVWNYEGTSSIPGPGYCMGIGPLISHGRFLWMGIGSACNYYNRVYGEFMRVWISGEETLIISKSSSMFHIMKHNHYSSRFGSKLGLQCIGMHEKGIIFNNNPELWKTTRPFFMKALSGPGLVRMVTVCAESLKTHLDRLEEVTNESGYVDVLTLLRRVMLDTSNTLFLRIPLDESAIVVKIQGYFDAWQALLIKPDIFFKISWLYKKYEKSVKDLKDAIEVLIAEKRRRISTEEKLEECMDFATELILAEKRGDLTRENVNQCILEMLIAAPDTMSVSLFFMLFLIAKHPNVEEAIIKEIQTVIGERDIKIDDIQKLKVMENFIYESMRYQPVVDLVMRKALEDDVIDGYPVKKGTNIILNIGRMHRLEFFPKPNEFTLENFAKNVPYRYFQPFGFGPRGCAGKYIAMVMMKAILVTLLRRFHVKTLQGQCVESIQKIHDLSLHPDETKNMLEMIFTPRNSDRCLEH

[5] = biological target: Peroxisome proliferator-activated receptor gamma (Homo sapiens) (UniProt P37231); assay: qHTS assay to identify small molecule agonists of the peroxisome proliferator-activated receptor gamma (PPARg) signaling pathway (AID 743094; active = well fitted activation curve with a large enough effect in the signal ratio in the repeat runs, not every such curve was filed as active; inconclusive = weak or mixed curves, or effect the other way; inactive = no such curve, though single readings can be large or run the other way; the % refers to the signal ratio; also: % is scaled to controls: 0 for no effect and ±100 for the full control effect)
Chain of Peroxisome proliferator-activated receptor gamma (Homo sapiens) (P37231 whole entry, looked up): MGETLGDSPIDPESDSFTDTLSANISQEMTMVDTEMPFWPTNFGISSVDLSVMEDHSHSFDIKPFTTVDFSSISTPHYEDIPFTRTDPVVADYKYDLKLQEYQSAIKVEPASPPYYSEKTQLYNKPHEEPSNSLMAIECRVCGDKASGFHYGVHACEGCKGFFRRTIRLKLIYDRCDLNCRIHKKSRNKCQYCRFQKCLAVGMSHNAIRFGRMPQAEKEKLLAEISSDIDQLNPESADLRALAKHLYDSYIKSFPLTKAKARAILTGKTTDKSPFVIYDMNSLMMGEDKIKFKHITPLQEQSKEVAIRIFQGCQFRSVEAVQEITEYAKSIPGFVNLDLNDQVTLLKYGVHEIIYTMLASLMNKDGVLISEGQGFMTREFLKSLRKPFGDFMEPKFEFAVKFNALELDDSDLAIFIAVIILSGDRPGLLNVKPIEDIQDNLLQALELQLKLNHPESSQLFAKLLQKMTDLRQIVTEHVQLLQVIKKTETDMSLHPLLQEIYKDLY
Procedure, shortened: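 HEK293H PPARg-bla cells, 5 h settle at 37C/5% CO2; compound (DMSO) 17 h, 37C; B/G FRET substrate 1 h RT; fluorescence intensity read-out. qHTS format.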

[6] = qHTS assay to identify small molecule antagonists of the peroxisome proliferator-activated receptor gamma (PPARg) signaling pathway - cell viability counter screen (AID 743194); details: Potency: co-treated with 50 nM rosiglitazone; also: nearly all actives have a fitted effect of over 55% in size; also: potency is read from the fitted curve at half-maximal effect
Procedure, shortened: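 Cytotoxicity counter screen in PPARg-bla HEK293H cells, same wells as reporter assay. Compounds plus 50 nM rosiglitazone (final) for 17 h at 37 C, then viability read by CellTiter-Glo luminescence.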

[7] = qHTS assay for small molecule agonists of the antioxidant response element (ARE) signaling pathway - cell viability counter screen (AID 743203; calls by dose curve; also: nearly all actives have a fitted effect of over 55% in size; also: potency is read from the fitted curve at half-maximal effect)
Procedure, shortened: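 Luminescence read-out (CellTiter-Glo, 30 min at room temperature) measured cell viability in the same wells as the ARE beta-lactamase reporter. HepG2 ARE-bla cells were treated with compounds for 16 hrs at 37C/5% CO2.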

[8] = qHTS assay for small molecule activators of the heat shock response signaling pathway - cell viability counter screen (AID 743209); also: % is scaled to controls: 0 for no effect and ±100 for the full control effect; nearly all actives have a fitted effect of over 50% in size
Procedure, shortened: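 HSE-bla HeLa; 1500 cells/well; overnight 37 C, 5% CO2; compound 5 h 37 C; LiveBLAzer B/G substrate 2.5 h RT; CellTiter-Glo 30 min RT; luminescence.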

[9] = qHTS assay for small molecule activators of the heat shock response signaling pathway (AID 743210; active = well fitted activation curve with a large enough effect in the signal ratio in the repeat runs, with a control signal flat, not every such curve was filed as active; inconclusive = weak or mixed curves; the % refers to the signal ratio;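 also: HeLa cells with beta-lactamase reporter driven by heat shock elements; series mostly up to about 63 µM; % is scaled to controls: 0 for no effect and ±100 for the full control effect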)
Procedure, shortened: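 Beta-lactamase reporter read-out: FRET substrate fluorescence after 2.5 h at RT, following 5 h compound treatment at 37 C of HeLa cells carrying HSE-driven bla reporter; quantitative HTS format.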

[10] = biological target: Estrogen receptor (Homo sapiens) (UniProt P03372); assay: qHTS assay to identify small molecule antagonists of the estrogen receptor alpha (ER-alpha) signaling pathway (AID 743069; active = well fitted curve in the direction sought with a large enough effect in the signal ratio in the repeat runs, not every such curve was filed as active; inconclusive = weak or mixed curves, or effect the other way; inactive = no such curve, though single readings can be large or run the other way; the % refers to the signal ratio; also: potency is read from the fitted curve at half-maximal effect)
Chain of Estrogen receptor (Homo sapiens) (P03372 whole entry, looked up): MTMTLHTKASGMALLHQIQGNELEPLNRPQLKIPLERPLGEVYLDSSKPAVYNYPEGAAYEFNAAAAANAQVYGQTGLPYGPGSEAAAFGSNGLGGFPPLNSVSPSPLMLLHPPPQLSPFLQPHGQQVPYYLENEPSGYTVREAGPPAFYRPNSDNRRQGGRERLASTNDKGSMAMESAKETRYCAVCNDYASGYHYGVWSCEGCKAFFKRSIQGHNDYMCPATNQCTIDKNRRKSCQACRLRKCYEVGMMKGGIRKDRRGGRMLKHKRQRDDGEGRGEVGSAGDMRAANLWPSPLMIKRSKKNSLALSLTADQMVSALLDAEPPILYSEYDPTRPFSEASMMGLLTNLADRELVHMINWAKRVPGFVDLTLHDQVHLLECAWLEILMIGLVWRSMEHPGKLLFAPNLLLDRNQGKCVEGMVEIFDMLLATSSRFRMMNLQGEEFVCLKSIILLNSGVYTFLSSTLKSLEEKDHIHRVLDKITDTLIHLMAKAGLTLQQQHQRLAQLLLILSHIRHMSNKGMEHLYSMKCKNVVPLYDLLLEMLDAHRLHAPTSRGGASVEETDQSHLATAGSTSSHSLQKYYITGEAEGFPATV
Procedure, shortened: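 Beta-lactamase FRET fluorescence is read after 2 hr at room temperature with LiveBLAzer B/G substrate. Before that, ER-alpha-bla HEK293 cells sit 4 hr after plating, then receive compound plus 17beta-estradiol and incubate 18 hr at 37C.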

[11] = qHTS assay to identify small molecule antagonists of the estrogen receptor alpha (ER-alpha) signaling pathway - cell viability counter screen (AID 743074; calls by dose curve;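 also: HEK293 cells carrying ER-alpha-UAS-bla reporter stimulated with 17beta-estradiol; nearly all actives have a fitted effect of over 45% in size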; also: potency is read from the fitted curve at half-maximal effect)
[12] = biological target: Estrogen receptor (Homo sapiens) (UniProt P03372); assay: qHTS assay to identify small molecule agonists of the estrogen receptor alpha (ER-alpha) signaling pathway (AID 743075; calls by dose curve;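 also: HEK293 GripTite cells with ER-alpha and UAS-driven beta-lactamase reporter; % is scaled to controls: 0 for no effect and ±100 for the full control effect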)
[13] = qHTS assay to identify aromatase inhibitors - cell viability counter screen (AID 743084); also: potency is read from the fitted curve at half-maximal effect
[14] = biological target: Aryl hydrocarbon receptor (Homo sapiens) (UniProt P35869); assay: qHTS assay to identify small molecule that activate the aryl hydrocarbon receptor (AhR) signaling pathway (AID 743085); also: nearly all actives have a fitted effect of over 15% in size; also: potency is read from the fitted curve at half-maximal effect
Chain of Aryl hydrocarbon receptor (Homo sapiens) (P35869 whole entry, looked up): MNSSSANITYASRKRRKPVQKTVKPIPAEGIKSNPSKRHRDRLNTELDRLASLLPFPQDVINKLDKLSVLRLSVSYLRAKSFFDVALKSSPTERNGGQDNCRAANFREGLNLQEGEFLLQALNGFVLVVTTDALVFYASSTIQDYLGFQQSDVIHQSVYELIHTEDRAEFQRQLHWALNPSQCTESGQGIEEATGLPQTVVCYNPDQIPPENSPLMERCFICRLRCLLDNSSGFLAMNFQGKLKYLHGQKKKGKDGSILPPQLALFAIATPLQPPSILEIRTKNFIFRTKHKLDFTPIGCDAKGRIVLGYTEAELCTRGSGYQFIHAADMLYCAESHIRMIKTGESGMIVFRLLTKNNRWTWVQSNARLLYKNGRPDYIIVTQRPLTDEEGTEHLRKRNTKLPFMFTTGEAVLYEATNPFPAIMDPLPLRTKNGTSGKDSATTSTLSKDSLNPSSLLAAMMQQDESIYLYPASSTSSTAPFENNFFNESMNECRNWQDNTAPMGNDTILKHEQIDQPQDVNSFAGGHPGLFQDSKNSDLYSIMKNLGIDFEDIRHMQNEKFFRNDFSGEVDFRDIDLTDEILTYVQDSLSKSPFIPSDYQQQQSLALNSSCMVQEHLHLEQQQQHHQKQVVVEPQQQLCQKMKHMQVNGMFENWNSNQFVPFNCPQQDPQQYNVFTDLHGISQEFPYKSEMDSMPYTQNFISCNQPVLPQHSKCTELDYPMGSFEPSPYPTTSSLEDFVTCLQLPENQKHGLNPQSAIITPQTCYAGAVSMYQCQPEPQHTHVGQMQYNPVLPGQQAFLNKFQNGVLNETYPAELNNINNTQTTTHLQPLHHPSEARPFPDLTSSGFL
Procedure, shortened: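 Stably transfected human liver carcinoma cells (HG2L7.5c1; 20 DRE-firefly luciferase) were incubated 5 h, dosed, and kept 24 h at 37C. Agonism was scored from increased luciferase luminescence.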

[15] = qHTS assay to identify small molecule that activate the aryl hydrocarbon receptor (AhR) signaling pathway - cell viability counter screen (AID 743086);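 also: HepG2 liver cells carrying the AhR DRE luciferase reporter; series mostly up to about 70 µM; % is scaled to controls: 0 for no effect and ±100 for the full control effect; nearly all actives have a fitted effect of over 45% in size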
Procedure, shortened: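 HepG2-AhR-luc (HG2L7.5c1) cells, 4000/well, treated 24 h at 37 C with compound; viability measured as CellTiter-Fluor fluorescence after 30 min in the same wells as the luciferase read.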

[16] = biological target: Peroxisome proliferator-activated receptor gamma (Homo sapiens) (UniProt P37231); assay: qHTS assay to identify small molecule antagonists of the peroxisome proliferator-activated receptor gamma (PPARg) signaling pathway (AID 743191; calls by dose curve; also: series mostly up to about 63 µM; % is scaled to controls: 0 for no effect and ±100 for the full control effect; nearly all actives have a fitted effect of over 30% in size)
Procedure, shortened: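 GeneBLAzer PPARg UAS-bla HEK293H cells, 5 h post-plating, exposed to compounds 17 h at 37C. LiveBLAzer B/G FRET substrate added for 1 h at room temperature; beta-lactamase reporter read by fluorescence intensity.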

[17] = qHTS assay to identify small molecule antagonists of the estrogen receptor alpha (ER-alpha) signaling pathway using the BG1 cell line (AID 743080; calls by dose curve;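 also: BG1 cells stimulated with 17beta-estradiol alongside compound; nearly all actives have a fitted effect of over 25% in size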; also: potency is read from the fitted curve at half-maximal effect)
Procedure, shortened: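 Endogenous full-length ER-alpha in BG1-Luc-4E2 cells drives a stably integrated 4×ERE luciferase gene; compounds were tested against 17beta-estradiol over 21.5 h, with luminescence and multiplexed viability fluorescence recorded.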

[18] = biological target: Estrogen receptor (Homo sapiens) (UniProt P03372); assay: qHTS assay to identify small molecule agonists of the estrogen receptor alpha (ER-alpha) signaling pathway using the BG1 cell line (AID 743079); also: % is scaled to controls: 0 for no effect and ±100 for the full control effect; nearly all actives have a fitted effect of over 20% in size
[19] = qHTS assay for small molecule agonists of the antioxidant response element (ARE) signaling pathway (AID 743202; active = well fitted activation curve with a large enough effect in the signal ratio in the repeat runs, not every such curve was filed as active; inconclusive = weak or mixed curves, or effect the other way; inactive = no such curve, though single readings can be large or run the other way; the % refers to the signal ratio; also: % is scaled to controls: 0 for no effect and ±100 for the full control effect)
Procedure, shortened: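 HepG2 ARE-bla reporter line, 2,000 cells/well; 5 h preincubation 37 C/5% CO2; compound (DMSO) 16 h 37 C; B/G FRET substrate 2 h RT; fluorescence intensity.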

C[C@@H]1C[C@@H]([C@H](O)CC2CC(=O)NC(=O)C2)C(=O)[C@@H](C)C1
inactive: Potency [3] | Potency [4] | Potency [5] | Potency [6] | Potency [7] | Potency [8] | Potency [9]
active: Potency [1] 237 nM | Potency [2] 66.8 nM and 60.8 nM | Potency (Aromatase (Homo sapiens)) 750 nM and 383 nM

O=C1c2ccccc2C(=O)N1SC(Cl)(Cl)Cl
inactive: Potency [12] | Potency [14] | Potency [15] | Potency [5]
active: Potency [1] 4.27 µM and 2.17 µM | Potency [2] 2.4 µM and 1.54 µM | Potency [10] 24.5 µM [inconclusive] | Potency (Aromatase (Homo sapiens)) 3.02 µM and 4.86 µM | Potency [13] 1.22 µM | Potency [6] 2.19 µM | Potency [7] 60.3 µM and 13.7 µM
21.6 µM (active) and inactive: Potency [11]

Nc1ccccc1C(=O)OCCc1ccccc1
active: Potency [14] 30.6 µM
inactive: Potency [1] | Potency [2] | Potency [3] | Potency [11] | Potency [4] | Potency [13] | Potency [15] | Potency [5] | Potency [6] | Potency [7] | Potency [8] | Potency [9]

C[N+](C)(C)CCOC(=O)C(O)(c1ccccc1)c1ccccc1
inactive: Potency [1] | Potency [2] | Potency [3] | Potency [11] | Potency [4] | Potency (Aromatase (Homo sapiens)) | Potency [13] | Potency [14] | Potency [15] | Potency [6] | Potency [7] | Potency [8] | Potency [9]

COC1=CC(=O)O[C@@H](/C=C/c2ccc3c(c2)OCO3)C1
active: Potency [2] 58.5 nM | Potency [14] 0.414 µM
inactive: Potency [1] | Potency [3] | Potency [4] | Potency (Aromatase (Homo sapiens)) | Potency [13] | Potency [15] | Potency [5] | Potency [16] | Potency [6] | Potency [7] | Potency [8] | Potency [9]

CCCCCCCCCCCCN=C(N)N
inactive: activity change, negative = cytotoxic [1] -13.9% [at 3.79 µM] | activation [3] -1.59% [at 3.63 µM] | activity change, negative = inhibition [17] -30.4% [at 3.79 µM] | activity change, negative = cytotoxicity [4] -12.7% [at 3.79 µM] | activity, negative = inhibition (Aromatase (Homo sapiens)) -1.41% [at 3.79 µM] | activity change, negative = cytotoxicity [13] -14.3% [at 3.79 µM] | activation [14] -0.0242% [at 3.79 µM] | viability change, negative = cytotoxic [15] -4.27% [at 3.79 µM] | activation [5] 0.522% [at 3.17 µM] | ratio activity, negative = inhibition [16] -16.9% [at 2.7 µM] | viability change, negative = cytotoxic [7] -8.9% [at 3.74 µM] | activity change, negative = cytotoxicity [8] -18.4% [at 2.7 µM]

O=C1NC(=O)C(=O)C(=O)N1
inactive: Potency [1] | Potency [3] | Potency [11] | Potency [12] | Potency [18] | Potency [4] | Potency (Aromatase (Homo sapiens)) | Potency [13] | Potency [14] | Potency [15] | Potency [5] | Potency [6] | Potency [19] | Potency [7] | Potency [8]

CNC(=O)Oc1cccc(N=CN(C)C)c1
inactive: Potency [1] | Potency [3] | Potency [11] | Potency [12] | Potency [18] | Potency [4] | Potency (Aromatase (Homo sapiens)) | Potency [13] | Potency [15] | Potency [5] | Potency [6] | Potency [7] | Potency [8]

CN1CC[C@]23c4c5ccc(O)c4O[C@H]2[C@@H](O)C=C[C@H]3[C@H]1C5
inactive: Potency [1] | Potency [3] | Potency [11] | Potency [4] | Potency (Aromatase (Homo sapiens)) | Potency [13] | Potency [14] | Potency [15] | Potency [5] | Potency [16] | Potency [6] | Potency [19] | Potency [7] | Potency [8]

CCCCNC(=O)OCC#CI
active: Potency [1] 6.82 µM and 4.33 µM | Potency [2] 9.64 µM and 4.86 µM | Potency [17] 60.8 µM and 68.6 µM | Potency (Aromatase (Homo sapiens)) 4.83 µM and 13.7 µM | Potency [13] 6.08 µM and 17.2 µM | Potency [7] 21.7 µM
inactive: Potency [3] | Potency [12] | Potency [4] | Potency [14] | Potency [15] | Potency [8]

CCC1(CCC(C)C)C(=O)NC(=O)NC1=O
inactive: Potency [1] | Potency [2] | Potency [3] | Potency (Aromatase (Homo sapiens)) | Potency [13] | Potency [14] | Potency [15] | Potency [5] | Potency [16] | Potency [6] | Potency [19] | Potency [7] | Potency [8] | Potency [9]

C[C@]12CC[C@H]3[C@@H](CCC4=CC(=O)CC[C@@H]43)[C@@H]1CC[C@@H]2OC(=O)CCc1ccccc1
inactive: Potency [1] | Potency [3] | Potency [11] | Potency [13] | Potency [14] | Potency [15] | Potency [5] | Potency [16] | Potency [6] | Potency [7] | Potency [8] | Potency [9]

CCC1CCC(=O)O1 (configuration not stated)
inactive: Potency [1] | Potency [2] | Potency [3] | Potency [11] | Potency [4] | Potency [15] | Potency [19] | Potency [7] | Potency [8] | Potency [9]

Cc1ncc(C[n+]2csc(CCO)c2C)c(N)n1
inactive: Potency [1] | Potency [3] | Potency [11] | Potency [4] | Potency (Aromatase (Homo sapiens)) | Potency [13] | Potency [14] | Potency [15] | Potency [6] | Potency [7] | Potency [8]

O=C(O)CCCOc1ccc(Cl)cc1Cl
inactive: Potency [1] | Potency [2] | Potency [3] | Potency [11] | Potency [4] | Potency (Aromatase (Homo sapiens)) | Potency [15] | Potency [6] | Potency [19] | Potency [8] | Potency [9]
inactive and 27.8 µM (active): Potency [7]
